Here are results for 4 compounds from PubChem BioAssay (NCATS).

Inconclusive results are not listed. Where a call stands in place of a potency, no number is given. The source made the active and inactive calls. The call rests on the fitted dose curve.
Potency means the concentration at half of the fitted maximal effect.

A short description of the first assay: Confirmatory qHTS for VERO E6 Cytotoxicity Assay: Counterscreen for SARS-CoV-2 CPE Assay (AID 1508605). Further: nearly all actives have a fitted effect of over 60% in size. Conditions: cell viability luminescence; series mostly up to 20 µM.
`COc1cc(C(C)=O)ccc1OCCCN1CCC(c2noc3cc(F)ccc23)CC1`: the Potency result was “inactive”.
On to `CN1CCC[C@@H]1CCO[C@](C)(c1ccccc1)c1ccc(Cl)cc1`, for which the Potency entry is “inactive”.
Same read-out and setting: with `CN1CCN(CCCN2c3ccccc3Sc3ccc(Cl)cc32)CC1` the figure was 20 µM (active).

A short description of a further assay: Confirmatory qHTS for activators (rescue) of SARS-CoV-2 Cytopathic Effect (CPE) (AID 1508606). Further: nearly all actives have a fitted effect of over 70% in size. Conditions: Vero E6 SARS-CoV-2 CPE rescue, viability luminescence; series mostly up to 20 µM.
`COc1cc(C(C)=O)ccc1OCCCN1CCC(c2noc3cc(F)ccc23)CC1`: the Potency is 11.2 µM (active).
The same measure, in the same setting: with `CN1CCC[C@@H]1CCO[C@](C)(c1ccccc1)c1ccc(Cl)cc1` the figure was 10 µM (active).
Consider `OCCN1CCN(CCCN2c3ccccc3Sc3ccc(Cl)cc32)CC1`, for which the Potency entry was “inactive”.
